Results filed as inconclusive are left out. The source holds several records for some structures; these can differ, active in one and inactive in another. Activity calls are given as the source filed them. Unless noted, calls come from the whole dose curve.

Nine compounds from PubChem BioAssay (Tox21) can be followed below.

A short description of assay [1]: Nuclear factor erythroid 2-related factor 2/antioxidant responsive element (Nrf2/ARE) small molecule agonists: luciferase reporter gene qHTS assay in human keratinocytes (AID 1919969). Note: nearly all actives have a fitted effect of over 35% in size. Note: potency is the fitted concentration of half-maximal effect. On the technique in general: A reporter such as luciferase makes a cellular process visible.
Assay [2] deals with KiSS-1 receptor (Homo sapiens) (UniProt Q969F8). Put plainly: Human kisspeptin (KISS1R) small molecule agonists, calcium flux assay in KISS1R-HEK293 cells (AID 1920064; active = well fitted activation curve with a large enough effect in the repeat runs). In a few lines: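 Triplicate 15-concentration series were applied to dye-loaded human KISS1R HEK293 cells, and agonist-evoked calcium fluorescence was captured for 3 min.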
(In general: Calcium assays in cells follow changes in intracellular calcium, usually with a dye or a luminescent sensor.)

The nature of assay [3]: G protein-coupled receptor (GPCR) small molecule agonists, calcium flux assay: HEK293 wild type cell line counter screen (AID 1920065). The gist of the method: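 Non-specific calcium responders were flagged by adding DMSO-dissolved compounds to dye-loaded cells and reading 480/540 nm fluorescence each second for 3 min; ATP served as positive control.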
Assay [4] is described as follows: p53 small molecule agonists, cell-based qHTS assay with human liver microsomes (AID 1963577).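 Note: p53 response element beta-lactamase reporter cells with liver microsomes plus NADPH.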 The gist of the method:
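Steps: plate p53RE-bla cells, incubate 5 h at 37 C; add compound in DMSO; add microsomes (0.5 mg/mL final) and NADPH (0.5 mg/mL final); incubate 16 h at 37 C; add LiveBLAzer, 2 h RT; read fluorescence.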
For orientation: In qHTS, concentration-response curves come from the screen itself.

A short description of assay [5]: p53 small molecule agonists, cell-based qHTS assay with rat liver microsomes (AID 1963578). In a few lines:
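Metabolic activation is supplied by rat liver microsomes with NADPH (each 0.5 mg/mL final). p53RE-bla cells incubate with compound 16 h at 37 C; reporter activity is measured by LiveBLAzer fluorescence.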

Assay [6] can be described thus: p53 small molecule agonists, cell-based qHTS assay with human liver microsomes: qHTS cell viability counter screen (AID 1963579). Note: nearly all actives have a fitted effect of over 45% in size. Note: potency is the fitted concentration of half-maximal effect. In a few lines:
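After the 460/530 nm beta-lactamase read, CellTiter-Glo was added to the same wells and luminescence measured after 30 min at room temperature, giving viability of p53RE-bla cells treated 16 h with compounds plus microsomes and NADPH.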

Assay [7] in a line: p53 small molecule agonists, cell-based qHTS assay with rat liver microsomes: qHTS cell viability counter screen (AID 1963580). Note: nearly all actives have a fitted effect of over 45% in size. Note: potency is the fitted concentration of half-maximal effect. In a few lines: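 Luminescent ATP readout (CellTiter-Glo, 30 min at room temperature) reports viability of p53RE-bla HCT-116 cells after 16 h at 37 C with test compounds under metabolic activation by rat liver microsomes and NADPH at 0.5 mg/mL final each.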

Assay [8] in a line: p53 small molecule agonists, cell-based qHTS assay: qHTS cell viability counter screen (AID 1963581). Note: nearly all actives have a fitted effect of over 45% in size. Note: potency is the fitted concentration of half-maximal effect. In a few lines: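 Multiplexed with the reporter read, a CellTiter-Glo step (30 min, room temperature) gauges ATP-based viability of HCT-116 p53RE-bla cells after 16 h compound incubation at 37 C.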
Assay [9] in a line: p53 small molecule agonists, cell-based qHTS assay (AID 1963582; active = well fitted activation curve with a large enough effect in the signal ratio in the repeat runs, not every such curve was filed as active; the % refers to the signal ratio; note: potency is the fitted concentration of half-maximal effect). The gist of the method: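 Beta-lactamase reporter cells (p53RE-bla) treated with compounds for 16 h at 37 C; FRET substrate, 2 h, room temperature; fluorescence intensity.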
The target of assay [10] is 5-hydroxytryptamine receptor 2A (Homo sapiens) (UniProt P28223). Put plainly: 5-hydroxytryptamine receptor 2A (HTR2A) small molecule agonists, cell-based qHTS assay (AID 1963587). Note: nearly all actives have a fitted effect of over 30% in size. Note: potency is the fitted concentration of half-maximal effect. The gist of the method: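 HTR2A-CHO cells, plated 18 h at 37 C/5% CO2, dye-loaded 1 h at 37 C; compounds in DMSO added by pin tool (agonist mode). Intracellular calcium flux read as kinetic fluorescence on FDSS over 2 min at 1 s intervals.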

Assay [11] concerns the target Muscarinic acetylcholine receptor M1 (Homo sapiens) (UniProt P11229). Put plainly: Cholinergic receptor muscarinic 1 (CHRM1) small molecule antagonists, cell-based qHTS assay (AID 1963588). Note: nearly all actives have a fitted effect of over 40% in size. Note: potency is the fitted concentration of half-maximal effect. The gist of the method: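 Compounds were tested at 15 concentrations in three independent runs. Dye-loaded CHRM1-CHO cells were exposed 5 min at room temperature before stimulation by acetylcholine added at 50nM. Intracellular calcium was read kinetically on FDSS for 3 min.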

Assay [12] shares this target. Put plainly: Cholinergic receptor muscarinic 1 (CHRM1) small molecule agonists, cell-based qHTS assay (AID 1963589). Note: nearly all actives have a fitted effect of over 35% in size. The gist of the method: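 qHTS, 15-point titration, 3 independent runs: compounds pin-transferred onto dye-loaded CHRM1-CHO cells (human M1), calcium fluorescence followed every second to detect agonism.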
For assay [13], the target named is Beta-2 adrenergic receptor (Homo sapiens) (UniProt P07550). Put plainly: Adrenergic beta2 receptor (ADRB2) small molecule antagonists, cell-based qHTS assay (AID 1963592). Note: nearly all actives have a fitted effect of over 50% in size. Note: potency is the fitted concentration of half-maximal effect. The gist of the method: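 Assay format: CHO-ADRB2 cells, 18-20hr seeding at 37C/5% CO2, then compound plus 1nM isoproterenol agonist mix for 0.5hr RT. Homogeneous time-resolved fluorescence cAMP detection after 1hr, expressed as 665/615 nm ratio.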

For assay [14], the target named is D(2) dopamine receptor (Homo sapiens) (UniProt P14416). Put plainly: Dopamine D2 receptor (DRD2) small molecule agonists, cell-based qHTS assay (AID 1963594). Note: nearly all actives have a fitted effect of over 35% in size. The gist of the method:
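HEK293 cells stably expressing DRD2 were cultured 24 h at 37 C, then given Ro20-1724 (0.1 mM final) and compounds for 10 min at room temperature. NKH477 (200nM) was then added for 30 min. cAMP was read by HTRF.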

For assay [15] the target is unchanged. Put plainly: Dopamine D2 receptor (DRD2) small molecule antagonists, cell-based qHTS assay (AID 1963595; active = well fitted inhibition curve with a large enough effect in the signal ratio in the repeat runs, with a control signal flat; the % refers to the signal ratio; note: potency is the fitted concentration of half-maximal effect). In a few lines: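 HEK293 cells stably expressing DRD2 were preincubated with 0.1 mM Ro20-1724, then with compound for 10 min at room temperature. Cells were stimulated with 200 nM NKH477 plus 12 nM quinpirole for 30 min, and cAMP was read by HTRF.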
Assay [16] in a line: cAMP Responsive Elements (CRE) small molecule agonists, cell-based qHTS assay (AID 1963590). The gist of the method:
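Quantitative HTS for CRE agonists: HEK 293T CRE-bla cells, overnight plating, 3 h compound incubation at 37 C/5% CO2, then 2 h room-temperature LiveBLAzer B/G FRET substrate loading.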

The nature of assay [17]: cAMP Responsive Elements (CRE) small molecule antagonists, cell-based qHTS assay (AID 1963591; active = well fitted inhibition curve with a large enough effect in the signal ratio in the repeat runs, not every such curve was filed as active; the % refers to the signal ratio; note: potency is the fitted concentration of half-maximal effect). In a few lines:
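Fluorescence intensity from cleaved LiveBLAzer B/G substrate (2 h, room temperature) quantified CRE-bla activity in HEK 293T cells exposed 3 h to compound with 0.25 uM final NKH477.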

The target in assay [18] is 5-hydroxytryptamine receptor 2A (Homo sapiens) (UniProt P28223). Put plainly: 5-hydroxytryptamine receptor 2A (HTR2A) small molecule antagonists, cell-based qHTS assay (AID 1963586). Note: nearly all actives have a fitted effect of over 45% in size. Note: potency is the fitted concentration of half-maximal effect. In a few lines: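 CHO cells stably expressing human HTR2A were plated for 18 h at 37 C, then loaded with calcium dye for 1 h. Compounds were preincubated 5 min at room temperature before DOI (4 nM solution) was added. Kinetic fluorescence was read for 3 min.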

Assay [19] has as its target Beta-2 adrenergic receptor (Homo sapiens) (UniProt P07550). Put plainly: Adrenergic beta2 receptor (ADRB2) small molecule agonists, cell-based qHTS assay (AID 1963593).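 Note: CHO cells stably overexpressing human ADRB2.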 In a few lines: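 CHO cells stably over-expressing ADRB2 were plated overnight at 37C, then dosed with compounds plus a stimulation mix containing 100uM IBMX and 25uM Ro-20-1724 for 0.5hr at room temperature. cAMP was measured by HTRF competition, 1hr.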

Sequence of D(2) dopamine receptor (Homo sapiens) (P14416 whole entry, looked up): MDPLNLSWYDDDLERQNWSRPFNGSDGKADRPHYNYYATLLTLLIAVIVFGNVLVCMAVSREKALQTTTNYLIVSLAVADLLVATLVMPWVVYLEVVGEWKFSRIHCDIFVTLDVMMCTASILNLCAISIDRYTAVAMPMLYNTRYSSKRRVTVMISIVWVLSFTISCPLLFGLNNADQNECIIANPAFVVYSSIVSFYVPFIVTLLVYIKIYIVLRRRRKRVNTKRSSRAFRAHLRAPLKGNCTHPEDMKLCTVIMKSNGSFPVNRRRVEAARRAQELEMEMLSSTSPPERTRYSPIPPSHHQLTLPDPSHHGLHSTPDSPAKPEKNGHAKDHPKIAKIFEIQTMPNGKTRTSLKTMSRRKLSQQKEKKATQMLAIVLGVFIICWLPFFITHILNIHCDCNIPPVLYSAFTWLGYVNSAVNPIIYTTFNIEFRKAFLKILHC
Sequence of 5-hydroxytryptamine receptor 2A (Homo sapiens) (P28223 whole entry, looked up): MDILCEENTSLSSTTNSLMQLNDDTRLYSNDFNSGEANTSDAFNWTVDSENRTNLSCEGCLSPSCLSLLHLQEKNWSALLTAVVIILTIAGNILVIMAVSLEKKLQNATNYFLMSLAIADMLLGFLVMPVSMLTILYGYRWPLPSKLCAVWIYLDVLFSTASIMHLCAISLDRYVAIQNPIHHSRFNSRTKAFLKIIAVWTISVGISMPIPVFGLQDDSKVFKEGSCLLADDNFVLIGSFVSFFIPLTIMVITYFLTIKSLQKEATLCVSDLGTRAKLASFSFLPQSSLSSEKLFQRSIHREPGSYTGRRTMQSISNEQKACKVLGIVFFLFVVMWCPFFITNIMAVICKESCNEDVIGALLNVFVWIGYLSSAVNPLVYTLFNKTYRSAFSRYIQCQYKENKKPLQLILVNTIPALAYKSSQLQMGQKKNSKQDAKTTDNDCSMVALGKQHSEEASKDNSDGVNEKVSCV
Sequence of Muscarinic acetylcholine receptor M1 (Homo sapiens) (P11229 whole entry, looked up): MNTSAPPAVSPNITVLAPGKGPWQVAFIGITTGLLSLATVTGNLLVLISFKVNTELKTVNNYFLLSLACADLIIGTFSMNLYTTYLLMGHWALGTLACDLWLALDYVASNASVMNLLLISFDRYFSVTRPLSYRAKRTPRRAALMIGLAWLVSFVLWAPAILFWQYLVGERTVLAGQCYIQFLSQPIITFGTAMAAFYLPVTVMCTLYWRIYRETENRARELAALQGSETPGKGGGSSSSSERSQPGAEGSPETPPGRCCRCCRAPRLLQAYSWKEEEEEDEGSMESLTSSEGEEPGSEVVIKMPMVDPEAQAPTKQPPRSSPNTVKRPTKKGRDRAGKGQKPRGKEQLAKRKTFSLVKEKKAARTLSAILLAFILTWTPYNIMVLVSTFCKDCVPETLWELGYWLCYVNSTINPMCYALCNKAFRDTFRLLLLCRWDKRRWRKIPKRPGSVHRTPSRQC
Sequence of KiSS-1 receptor (Homo sapiens) (Q969F8 whole entry, looked up): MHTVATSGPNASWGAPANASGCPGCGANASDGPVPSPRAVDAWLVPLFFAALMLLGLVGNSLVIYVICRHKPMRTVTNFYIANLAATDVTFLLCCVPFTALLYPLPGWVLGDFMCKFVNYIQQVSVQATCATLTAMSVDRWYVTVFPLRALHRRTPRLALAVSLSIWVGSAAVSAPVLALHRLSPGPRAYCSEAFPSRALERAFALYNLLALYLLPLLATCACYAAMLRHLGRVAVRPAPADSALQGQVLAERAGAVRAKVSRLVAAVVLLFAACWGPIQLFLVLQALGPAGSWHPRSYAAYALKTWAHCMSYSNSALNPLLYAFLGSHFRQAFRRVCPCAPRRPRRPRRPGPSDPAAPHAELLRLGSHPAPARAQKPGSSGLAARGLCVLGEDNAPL
Sequence of Beta-2 adrenergic receptor (Homo sapiens) (P07550 whole entry, looked up): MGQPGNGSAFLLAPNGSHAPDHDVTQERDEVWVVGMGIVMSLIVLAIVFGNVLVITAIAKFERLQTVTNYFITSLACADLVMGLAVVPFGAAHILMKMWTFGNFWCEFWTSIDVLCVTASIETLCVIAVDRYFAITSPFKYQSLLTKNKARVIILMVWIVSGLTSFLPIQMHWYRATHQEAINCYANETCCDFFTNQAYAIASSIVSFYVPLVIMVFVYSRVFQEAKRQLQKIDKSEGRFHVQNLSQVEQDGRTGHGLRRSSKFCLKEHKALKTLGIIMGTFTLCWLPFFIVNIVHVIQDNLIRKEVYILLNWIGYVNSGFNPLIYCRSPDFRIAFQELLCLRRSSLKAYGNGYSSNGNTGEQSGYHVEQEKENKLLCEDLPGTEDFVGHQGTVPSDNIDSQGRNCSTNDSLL

`CCCCCCOC(=O)c1ccc(O)cc1`: the Potency in assay [1] is 19.4 µM (active) and inactive. Besides, the Potency entry in [2], in assay [3], in [4], in [5], in assay [6] and in [7] was “inactive” throughout. For the same compound, the Potency result in [8], in assay [9], in assay [10], in [11], in assay [12] and in assay [13] was “inactive” throughout. Moreover, in [14], the Potency result was “inactive”.

Take `CC(CN(C)C)CN1c2ccccc2CCc2ccccc21` (centres undefined): the Potency entry in [1], in assay [2], in [3], in assay [4], in [5] and in assay [6] was “inactive” in each case. The Potency entry in assay [7], in assay [10] and in [14] was “inactive” each time. Besides, the Potency in assay [15] was 23.7 µM (active).

With `CC1(O)CSC(C)(O)CS1` (centres undefined), in assay [1], the Potency is 30.6 µM (active). The Potency entry in assay [2], in [3], in [4], in assay [5], in assay [6] and in [7] was “inactive” throughout. Besides, the Potency result in [8], in assay [9], in assay [10], in [11], in [12] and in assay [16] was “inactive” in each case. The Potency entry in assay [17], in assay [13], in assay [14] and in assay [15] was “inactive” each time.

For the compound `NC(=O)C1(N2CCCCC2)CCN(CCCN2c3ccccc3CCc3ccc(Cl)cc32)CC1`, the Potency result in assay [1], in assay [2], in [3], in assay [4], in [5] and in [6] was “inactive” throughout. The Potency result in assay [7], in assay [11], in assay [12] and in assay [14] was “inactive” each time. Further, the Potency in assay [18] was 0.103 µM (active); in assay [15], 0.376 µM (active).

On to `Nc1cc(Cl)c([N+](=O)[O-])cc1O`, for which the Potency entry in assay [1], in assay [2], in [3], in [4], in [5] and in assay [6] was “inactive” each time. In addition, the Potency result in [7], in [8], in [9], in assay [18], in assay [10] and in assay [11] was “inactive” throughout. Moreover, the Potency entry in assay [12], in assay [16], in [17], in assay [13], in assay [19] and in assay [14] was “inactive” throughout. Besides, in assay [15], the Potency result is “inactive”.

With `CSc1ccc2c(c1)C(N1CCN(C)CC1)Cc1ccccc1S2` (centres undefined), the Potency result in assay [1], in [2], in assay [3], in [4], in assay [6] and in assay [7] was “inactive” throughout. In addition, the Potency entry in assay [8], in assay [10], in assay [12], in assay [13] and in assay [14] was “inactive” each time. For the same compound, the Potency in assay [15] was 0.0473 µM (active).

Turning to `NC(=O)c1ccccc1C(N)=O`, the Potency in assay [1] was 68.9 µM (active); in assay [9] it was 45.9 µM (active). Further, the Potency entry in assay [2], in [3], in [4], in assay [5], in assay [6] and in [18] was “inactive” each time. In addition, the Potency entry in assay [10], in assay [12], in assay [16], in [17], in [13] and in assay [14] was “inactive” throughout. The Potency result in assay [15] was “inactive”.

Regarding `CCCCC(CC)CN=C(N)NC(N)=NCCCCCCN=C(N)NC(N)=NCC(CC)CCCC` (centres undefined), the Potency entry in [1], in [2], in [3], in assay [4], in assay [5] and in assay [12] was “inactive” throughout. Moreover, the Potency in assay [6] was 22.3 µM (active); in assay [7] it was 17.8 µM (active); in assay [8], 19.9 µM (active); in assay [11], 0.918 µM (active); in assay [17] it was 29.8 µM (active); in assay [13], 29.8 µM (active). Further, the Potency in [15] was 13.3 µM (active).

Turning to `CCOC(=O)COc1ccc2c(c1)CC(NCC(O)c1cccc(Cl)c1)CC2` (centres undefined), the Potency result in assay [1], in assay [2], in assay [3], in assay [4], in [5] and in assay [6] was “inactive” throughout. For the same compound, the Potency entry in assay [8], in [9], in [18], in [12] and in assay [19] was “inactive” each time. The Potency in assay [10] was 31.2 µM (active).
